According to paper PMC7819943, “Rice protein-binding microarrays: a tool to detect cis-acting elements near promoter regions in rice”:
The full ranking holds about 39,000 sequences; the median of “fluorescence intensity (a.u.)” is about 4,300, and the highest 2% start at about 39,000. What follows is part of a selection rich in the highest values, with near analogues and random picks from the rest.

What follows are sequences tested against T1, OsSMF1 (Oryza sativa, UniProt Q6ZLB0 1-436) (assay: protein-binding microarray (RPBM); PBS, 2% BSA, 51.3 ng/ul salmon testes DNA, 50 uM zinc acetate, 200 nM TF, 25 C, 1 h; high values mean tight binding). Settings: protein: recombinant; tags: N-terminal polyhistidine and DsRed monomer fusion (pET32a); chain copies: 2; label: CyDye5-dUTP incorporated in the synthesized complementary strand; 3' TTTTT single-stranded linker to array surface; dsDNA, one strand shown.
T1 sequence: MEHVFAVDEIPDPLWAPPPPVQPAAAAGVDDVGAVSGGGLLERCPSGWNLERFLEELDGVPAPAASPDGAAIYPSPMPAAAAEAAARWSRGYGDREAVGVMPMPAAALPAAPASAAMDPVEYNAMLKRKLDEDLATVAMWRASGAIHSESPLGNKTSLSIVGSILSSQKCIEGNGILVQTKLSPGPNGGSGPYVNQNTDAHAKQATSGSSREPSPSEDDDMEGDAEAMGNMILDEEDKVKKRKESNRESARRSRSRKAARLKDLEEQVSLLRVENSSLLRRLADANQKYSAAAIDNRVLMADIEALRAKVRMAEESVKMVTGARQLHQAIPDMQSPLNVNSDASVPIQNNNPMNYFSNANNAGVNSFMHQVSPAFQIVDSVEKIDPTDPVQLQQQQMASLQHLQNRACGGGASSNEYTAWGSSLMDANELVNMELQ
Summary of the method: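 An Axon 4000B scanner gave the binding signal as per-feature fluorescence intensity in arbitrary units. This followed washing of a custom Agilent array that had been incubated for 1 h at 25 °C with 200 nM protein in PBS, 2% BSA, salmon testes DNA and 50 µM zinc acetate. The proteins were transcription factors fused at the N-terminus to polyhistidine and DsRed, expressed in E. coli BL21-CodonPlus and purified on Ni–NTA.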

Q: For “GTTGAGGTCTCGCGCTCCCGTCCTCGTCTCGTCCTCTCCCCGGAGTCACCTAGTGCAG”, which binding signal is on record?
A: Its binding signal is 21500 fluorescence intensity (a.u.).

Q: With “ACACACACACACACCCACCACACCACCCCGGCCGCTTCCGCGGAGTCACCTAGTGCAG” as the sequence, how does the binding signal read?
A: Its binding signal is 3210 fluorescence intensity (a.u.).

Q: For “GACGTTAGTGATCAGCTGGGTTAATTAATTACGTGGCTAACGGAGTCACCTAGTGCAG”, which binding signal is on record?
A: Its binding signal is 7210 fluorescence intensity (a.u.).

Q: How did the binding signal turn out when “CTTTGCCACGGCGGTCTCTCGTCCTCTTCCTCCTCTCCGCCGGAGTCACCTAGTGCAG” was run?
A: Its binding signal is 4190 fluorescence intensity (a.u.).

Q: How did the binding signal turn out when “CCCTTCCTTCCTTCCTTTGCATCATCATCATCAACCCAATCGGAGTCACCTAGTGCAG” was run?
A: Its binding signal is 4440 fluorescence intensity (a.u.).

Q: How did the binding signal turn out when “CGCCGGCACAGCGACATAGCTGACGTCGACGATGCTCACTCGGAGTCACCTAGTGCAG” was run?
A: The binding signal was 5350 fluorescence intensity (a.u.).

Q: “GGATCCCATTAACACGTGTCACCGTGGCATGCCACGTCATCGGAGTCACCTAGTGCAG” was tested. Which binding signal did it give?
A: The binding signal was 51400 fluorescence intensity (a.u.).

Q: Which binding signal does the source give for “AATAAGTAGTTGGTGATACGTGTTAGCCACGAGGCATATACGGAGTCACCTAGTGCAG” here?
A: Its binding signal is 4020 fluorescence intensity (a.u.).

Q: “GGGGAGCTTTGCCCCTGCGCACACTTGTCACGCTCACGCACGGAGTCACCTAGTGCAG” was tested. Which binding signal did it give?
A: Its binding signal is 3220 fluorescence intensity (a.u.).

Q: “CCGGAGCCAGTAGTAGCGTTGAGTCGTTGTCGCGAGATGGCGGAGTCACCTAGTGCAG” was tested. Which binding signal did it give?
A: Its binding signal is 3260 fluorescence intensity (a.u.).

Q: Which binding signal does the source give for “GCGAGCAGTCGATGTCCTCGATGACGATGATGGACTTGCTCGGAGTCACCTAGTGCAG” here?
A: The binding signal was 4140 fluorescence intensity (a.u.).

Q: For “CCAGGTCACATTCACATCTCTCTTTACCAAAGCTAAGCCACGGAGTCACCTAGTGCAG”, which binding signal is on record?
A: Its binding signal is 48100 fluorescence intensity (a.u.).

Q: How did the binding signal turn out when “TTCACGCCCTGTAACATCGTGTGCATCCATCCCTCCACCGCGGAGTCACCTAGTGCAG” was run?
A: The binding signal was 4190 fluorescence intensity (a.u.).

Q: With “GAGCAGCCAGCTCGCCAAGCCTAGCCATTCTTGATCTCTTCGGAGTCACCTAGTGCAG” as the sequence, how does the binding signal read?
A: Its binding signal is 3280 fluorescence intensity (a.u.).

Q: For “ACAGCAAACAAACGTAACACCTTAACACGTCATGCAGTTTCGGAGTCACCTAGTGCAG”, which binding signal is on record?
A: The binding signal was 15100 fluorescence intensity (a.u.).

Q: How did the binding signal turn out when “AGAGGAGCATCTTCTCGCCTGAGATTCCGTCGACGCCATTCGGAGTCACCTAGTGCAG” was run?
A: Its binding signal is 3540 fluorescence intensity (a.u.).

Q: Which binding signal does the source give for “GCTTGCCGACGCCGACGCCGCCGCCGCCACCGCCGTGGCGCGGAGTCACCTAGTGCAG” here?
A: The binding signal was 4150 fluorescence intensity (a.u.).

Q: Which binding signal does the source give for “CTGTAGAACTTGGACCAGCAGCATCAGCAGTAGTAGCAGGCGGAGTCACCTAGTGCAG” here?
A: The binding signal was 3140 fluorescence intensity (a.u.).

Q: Which binding signal does the source give for “TCTCCCCAGATTTCCCCTTCCATTCCGCCTCCCGATCGCTCGGAGTCACCTAGTGCAG” here?
A: Its binding signal is 43300 fluorescence intensity (a.u.).

Q: With “ACTGGAGCTAACCGCTGACGTGGCATTCCACGTAGGCAACCGGAGTCACCTAGTGCAG” as the sequence, how does the binding signal read?
A: Its binding signal is 42500 fluorescence intensity (a.u.).

Q: “ATGAGTGTGAGTGTGGCATGCGTGCATGTGTAATAGTAAACGGAGTCACCTAGTGCAG” was tested. Which binding signal did it give?
A: Its binding signal is 3480 fluorescence intensity (a.u.).

Q: “GAGTAGAGGTGGGAGGAAGCGGTGGTGTGGTGGGGTGGGGCGGAGTCACCTAGTGCAG” was tested. Which binding signal did it give?
A: The binding signal was 8310 fluorescence intensity (a.u.).

Q: With “CGACCGACATATCTTCATAATTACCAAGTCATCATGCGACCGGAGTCACCTAGTGCAG” as the sequence, how does the binding signal read?
A: Its binding signal is 4520 fluorescence intensity (a.u.).

Q: With “GGGAACATTGTGTGCCAAAATTGACTCACGAATATACAAGCGGAGTCACCTAGTGCAG” as the sequence, how does the binding signal read?
A: Its binding signal is 3340 fluorescence intensity (a.u.).

Q: For “GATGTCTTTAAAGAGGATTATATGAAATTTGAGATGAAATCGGAGTCACCTAGTGCAG”, which binding signal is on record?
A: Its binding signal is 3610 fluorescence intensity (a.u.).

Q: With “CGGAAACAGATCATCAAACCCATACGTCAGTGATCCAAGTCGGAGTCACCTAGTGCAG” as the sequence, how does the binding signal read?
A: Its binding signal is 3410 fluorescence intensity (a.u.).

Q: With “GTTCGCGGGCCGCGAACGTCCACGTACTAGACGCCCCTCACGGAGTCACCTAGTGCAG” as the sequence, how does the binding signal read?
A: Its binding signal is 4050 fluorescence intensity (a.u.).

Q: Which binding signal does the source give for “CTTCCACTGACATGACACCAAGAGACCACTTTCTTTAATTCGGAGTCACCTAGTGCAG” here?
A: Its binding signal is 3250 fluorescence intensity (a.u.).

Q: Which binding signal does the source give for “AATCAACAAATAACTAATATTCTTACATCAGCTACTATAACGGAGTCACCTAGTGCAG” here?
A: The binding signal was 28600 fluorescence intensity (a.u.).

Q: With “TCGCCCGCACGTGGCCCTCCTCTCCTCCCTCCCACCTCGTCGGAGTCACCTAGTGCAG” as the sequence, how does the binding signal read?
A: Its binding signal is 3380 fluorescence intensity (a.u.).

Q: How did the binding signal turn out when “AAGAACGCCTTCGCGTGGGCCGCCGTCATCGGGATGTGGACGGAGTCACCTAGTGCAG” was run?
A: The binding signal was 3220 fluorescence intensity (a.u.).

Q: Which binding signal does the source give for “AAGAGCGTTTAAACAAGCTGTGGAGTCAGCAGATAGATTACGGAGTCACCTAGTGCAG” here?
A: The binding signal was 3940 fluorescence intensity (a.u.).

Q: Which binding signal does the source give for “GGCAGGACGGCAGGAGGCCTGTTCGCTTGAGGTGTCTAGCCGGAGTCACCTAGTGCAG” here?
A: Its binding signal is 39800 fluorescence intensity (a.u.).

Q: With “ACCACCCGAGACGCGACGTGGCGGCGGGCATGCAGCACCCCGGAGTCACCTAGTGCAG” as the sequence, how does the binding signal read?
A: The binding signal was 5050 fluorescence intensity (a.u.).

Q: “GATTGAATCATATCGTATCCTTTGAAATTCCTATGGAATGCGGAGTCACCTAGTGCAG” was tested. Which binding signal did it give?
A: Its binding signal is 4120 fluorescence intensity (a.u.).

Q: With “AACCCTAAGACTAGAGGCGGGCTGGAGCGTGGAGGCGGGACGGAGTCACCTAGTGCAG” as the sequence, how does the binding signal read?
A: The binding signal was 3240 fluorescence intensity (a.u.).

Q: For “CATAGTTGACTTCCAAGGCAAGACAGATGAGATATGCATTCGGAGTCACCTAGTGCAG”, which binding signal is on record?
A: Its binding signal is 45500 fluorescence intensity (a.u.).

Q: For “AAATAATGTGGCCGGACGGGCGGTAGGGTCCTGGCAGCAGCGGAGTCACCTAGTGCAG”, which binding signal is on record?
A: The binding signal was 28000 fluorescence intensity (a.u.).

Q: Which binding signal does the source give for “CCCAAAGCTGACGTACAGCACCGACCCGGTCGGCTGCTCGCGGAGTCACCTAGTGCAG” here?
A: Its binding signal is 4200 fluorescence intensity (a.u.).

Q: For “GCGAAAACCCTGCATAAACATAGGAAAACACCAAGTGGGTCGGAGTCACCTAGTGCAG”, which binding signal is on record?
A: Its binding signal is 3560 fluorescence intensity (a.u.).

Q: For “ATTAAGCCCTCAATCGGCACAGGCGAGGAGTTCTCATCACCGGAGTCACCTAGTGCAG”, which binding signal is on record?
A: Its binding signal is 12000 fluorescence intensity (a.u.).

Q: How did the binding signal turn out when “AAGTTTGGCTGTATTTATTCCACACCATAATTGAAAGTTTCGGAGTCACCTAGTGCAG” was run?
A: Its binding signal is 3160 fluorescence intensity (a.u.).

Q: For “ATTCACTTTCTTGATTACGTAGAAGCTTCAGTGTCTATTCCGGAGTCACCTAGTGCAG”, which binding signal is on record?
A: Its binding signal is 3810 fluorescence intensity (a.u.).

Q: Which binding signal does the source give for “AGATTTTGGGTGTGTTTGGTTGCTTGCATTGTTTTAGTCTCGGAGTCACCTAGTGCAG” here?
A: The binding signal was 3300 fluorescence intensity (a.u.).

Q: For “GCTTGCTTTGTCACATGCAGTTTTACACCTTTTATTTCTCCGGAGTCACCTAGTGCAG”, which binding signal is on record?
A: The binding signal was 6070 fluorescence intensity (a.u.).

Q: Which binding signal does the source give for “TTCAGATGTACAATTTTGCTGGATTACTAGTAGTTTTCTTCGGAGTCACCTAGTGCAG” here?
A: The binding signal was 17600 fluorescence intensity (a.u.).

Q: For “CTCTCCCGCCTCGCCCGTCGACGCCCGCGCCACGTGCAGCCGGAGTCACCTAGTGCAG”, which binding signal is on record?
A: Its binding signal is 6190 fluorescence intensity (a.u.).

Q: Which binding signal does the source give for “TAATCCAGTACTACTTGCTGTGACAGTGTGATGTGCTTGTCGGAGTCACCTAGTGCAG” here?
A: The binding signal was 3540 fluorescence intensity (a.u.).

Q: For “GACAAGCTCGGCACCAATCTCCACAGGAGCCGCATCAGGTCGGAGTCACCTAGTGCAG”, which binding signal is on record?
A: The binding signal was 3420 fluorescence intensity (a.u.).

Q: How did the binding signal turn out when “CGGAGAGGGAGAAGGAGAGGAGAGGGGCTGATAGGTGGGGCGGAGTCACCTAGTGCAG” was run?
A: The binding signal was 3520 fluorescence intensity (a.u.).

Q: Which binding signal does the source give for “GTCATATTTATTTGGATGATGTGGCATGTTCTGGTGGTGACGGAGTCACCTAGTGCAG” here?
A: Its binding signal is 15700 fluorescence intensity (a.u.).

Q: How did the binding signal turn out when “GGTTTTAACCCCGATTTCGTTCGACGTGGCGGCTGAGTCACGGAGTCACCTAGTGCAG” was run?
A: The binding signal was 10800 fluorescence intensity (a.u.).

Q: “AGTTCTACTTGAGTTATGTAATGAATCACAATGCCTTCATCGGAGTCACCTAGTGCAG” was tested. Which binding signal did it give?
A: Its binding signal is 53400 fluorescence intensity (a.u.).

Q: With “CGCGCGCGCCGCCGCCGGTCGGTAACGACGGCGACGATGACGGAGTCACCTAGTGCAG” as the sequence, how does the binding signal read?
A: The binding signal was 65500 fluorescence intensity (a.u.).

Q: With “GTATTGATGTTCTTACCATAAAAGTAACTCCATGAAAGAACGGAGTCACCTAGTGCAG” as the sequence, how does the binding signal read?
A: Its binding signal is 41100 fluorescence intensity (a.u.).
